Assay results as given in PubChem BioAssay AID1159580 (chemical genetic matrix, 2015).
“And” between values parts separate entries of the source, which are not always exact repeats. Identical values can stand only once. About 2,000 (36%) of roughly 5,500 compounds were called active. Inconclusive results (about 18%) are left out. Rule as the data show it: active = normalized growth mostly below about 0.91 (no sharp cut-off); inconclusive = no clear call, values can overlap the other calls; inactive = mostly above about 0.92. The list shows a part of the results.

Test: chemical genetic growth profiling, strain panel (AID 1159580);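 also: tested at 20 µM; growth read once vehicle control cultures reached saturation at 30 °C; 1 = growth at the plate median or of vehicle wells; lower values mean less growth of the strain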
Settings: S. cerevisiae deletion strains, growth OD

Measured: normalized growth

C[C@@H]1CCC2[C@](C)(CO)[C@@H](O)CC[C@]2(C)[C@@]12CC[C@@](CO)(CCO)O2 (stereo partly specified)
inactive: locus YAL021C, strain ccr4, active compounds read low 0.991 | locus YAL026C, strain drs2, active compounds read low 0.985 | locus YAL030W, strain snc1, active compounds read low 0.987 | locus YBL061C, strain skt5, active compounds read low 0.967 | locus YBR009C, strain hhf1, active compounds read low 0.977 | locus YBR021W, strain FUR4, active compounds read low 0.998 | locus YBR023C, strain chs3, active compounds read low 0.983 | locus YBR171W, strain sec66, active compounds read low 0.965 | locus YBR229C, strain ROT2, active compounds read low 0.997 | locus YBR231C, strain swc5, active compounds read low 0.997 | locus YBR279W, strain paf1, active compounds read low 0.991 | locus YCL011C, strain gbp2, active compounds read low 0.994 | locus YCL016C, strain dcc1, active compounds read low 0.989 | locus YCL029C, strain bik1, active compounds read low 0.986 | locus YCL061C, strain MRC1, active compounds read low 0.975 | locus YCL069W, strain vba3, active compounds read low 0.979 | locus YCR088W, strain abp1, active compounds read low 0.979 | locus YDL005C, strain med2, active compounds read low 0.972 | locus YDL035C, strain GPR1, active compounds read low 1.02 | locus YDL040C, strain nat1, active compounds read low 0.972 | locus YDL074C, strain BRE1, active compounds read low 1 | locus YDL101C, strain DUN1, active compounds read low 1 | locus YDL134C, strain PPH21, active compounds read low 1.04 | locus YDL185W, strain tfp1, active compounds read low 0.987 | locus YDL192W, strain arf1, active compounds read low 0.994 | locus YDR001C, strain nth1, active compounds read low 0.986 | locus YDR069C, strain doa4, active compounds read low 0.963 | locus YDR101C, strain arx1, active compounds read low 0.995 | locus YDR137W, strain rgp1, active compounds read low 1.01 | locus YDR159W, strain sac3, active compounds read low 0.933 | locus YDR162C, strain NBP2, active compounds read low 1.06 | locus YDR195W, strain ref2 0.959 | locus YDR297W, strain sur2, active compounds read low 0.996 | locus YDR318W, strain mcm21, active compounds read low 0.994 | locus YDR334W, strain swr1, active compounds read low 0.976 | locus YDR335W, strain msn5, active compounds read low 0.978 | locus YDR388W, active compounds read low 0.974 | locus YDR392W, strain spt3, active compounds read low 0.975 | locus YDR502C, strain sam2, active compounds read low 1.01 | locus YEL003W, strain gim4, active compounds read low 0.974 | locus YEL037C, strain rad23, active compounds read low 0.968 | locus YEL061C, strain CIN8 (second series), active compounds read low 0.98 | locus YEL061C, strain CIN8, active compounds read low 1.01 | locus YER015W, strain faa2, active compounds read low 0.99 | locus YER016W, strain bim1, active compounds read low 0.981 | locus YER110C, active compounds read low 0.983 | locus YER111C, strain swi4, active compounds read low 0.959 | locus YER155C, strain BEM2 (second series), active compounds read low 0.958 | locus YER155C, strain BEM2, active compounds read low 0.993 | locus YER167W, strain BCK2, active compounds read low 1 | locus YFR010W, strain ubp6, active compounds read low 0.957 | locus YGL078C, strain dbp3, active compounds read low 0.985 | locus YGL086W, strain mad1, active compounds read low 1.03 | locus YGL167C, strain pmr1, active compounds read low 0.976 | locus YGL173C, strain kem1, active compounds read low 0.979 | locus YGL227W, strain vid30, active compounds read low 0.978 | locus YGL240W, strain doc1, active compounds read low 0.966 | locus YGL248W, strain PDE1, active compounds read low 1 | locus YGL253W, strain hxk2, active compounds read low 0.944 | locus YGR078C, strain PAC10, active compounds read low 1.03 | locus YGR135W, strain pre9, active compounds read low 0.983 | locus YGR229C, strain SMI1, active compounds read low 1.04 | locus YGR252W, strain gcn5, active compounds read low 1.02 | locus YHR013C, strain ard1, active compounds read low 0.959 | locus YHR027C, strain rpn1, active compounds read low 0.983 | locus YHR030C, strain SLT2, active compounds read low 1 and 0.991 | locus YHR079C, strain IRE1 (second series), active compounds read low 0.981 | locus YHR079C, strain IRE1, active compounds read low 0.99 | locus YHR094C, strain hxt1, active compounds read low 0.982 | locus YHR129C, strain ARP1, active compounds read low 1 | locus YHR142W, strain chs7, active compounds read low 0.977 | locus YHR200W, strain rpn10, active compounds read low 0.985 | locus YIL066C, strain RNR3, active compounds read low 1.02 | locus YIL073C, strain SPO22, active compounds read low 0.979 | locus YIL125W, strain kgd1, active compounds read low 0.975 | locus YIR030C, strain dcg1, active compounds read low 0.991 | locus YJL092W, strain hpr5, active compounds read low 0.977 | locus YJL095W, strain BCK1 (second series), active compounds read low 0.983 | locus YJL095W, strain BCK1, active compounds read low 1.04 and 0.955 | locus YJL115W, strain asf1, active compounds read low 0.986 | locus YJL129C, strain trk1, active compounds read low 0.966 | locus YJL134W, strain LCB3, active compounds read low 0.991 | locus YJL154C, strain vps35, active compounds read low 0.982 | locus YJL164C, strain tpk1, active compounds read low 1 | locus YJL166W, strain qcr8, active compounds read low 0.98 | locus YJL168C, strain set2, active compounds read low 0.989 | locus YJL187C, strain SWE1 (second series), active compounds read low 1 | locus YJL187C, strain SWE1, active compounds read low 0.981 | locus YJR043C, strain POL32, active compounds read low 1.04 | locus YJR066W, strain TOR1, active compounds read low 0.976 | locus YJR075W, strain HOC1, active compounds read low 1.04 | locus YKL009W, strain mrt4, active compounds read low 0.976 | locus YKL068W, active compounds read low 0.986 | locus YKL085W, strain MDH1 (second series), active compounds read low 0.99 | locus YKL085W, strain MDH1, active compounds read low 0.99 | locus YKL160W, strain elf1, active compounds read low 0.988 | locus YKR001C, strain vps1, active compounds read low 1.01 | locus YKR026C, strain gcn3, active compounds read low 0.978 | locus YKR091W, strain srl3, active compounds read low 0.988 | locus YLL001W, strain dnm1, active compounds read low 0.991 | locus YLL026W, active compounds read low 0.982 | locus YLL041C, strain sdh2, active compounds read low 0.977 | locus YLR027C, strain aat2, active compounds read low 0.98 | locus YLR039C, strain RIC1, active compounds read low 1.09 | locus YLR058C, strain SHM2, active compounds read low 1 | locus YLR102C, strain apc9, active compounds read low 0.977 | locus YLR113W, strain HOG1, active compounds read low 0.991 | locus YLR221C, strain rsa3, active compounds read low 0.953 | locus YLR258W, strain gsy2, active compounds read low 0.969 | locus YLR262C, strain YPT6 (second series), active compounds read low 1.01 | locus YLR262C, strain YPT6, active compounds read low 1.09 | locus YLR268W, strain sec22, active compounds read low 0.996 | locus YLR320W, strain mms22, active compounds read low 0.971 | locus YLR330W, strain CHS5, active compounds read low 0.995 | locus YLR342W, strain FKS1 (second series), active compounds read low 0.995 | locus YLR342W, strain FKS1, active compounds read low 0.969 | locus YLR357W, strain rsc2, active compounds read low 0.95 | locus YLR370C, strain arc18, active compounds read low 0.977 | locus YLR371W, strain rom2, active compounds read low 0.982 | locus YLR384C, strain iki3, active compounds read low 0.974 | locus YLR418C, strain cdc73, active compounds read low 1.03 | locus YML016C, strain PPZ1, active compounds read low 0.997 | locus YML032C, strain rad52, active compounds read low 0.97 | locus YML120C, strain ndi1, active compounds read low 0.992 | locus YML124C, strain tub3, active compounds read low 0.993 | locus YMR058W, strain fet3, active compounds read low 0.973 | locus YMR078C, strain ctf18, active compounds read low 1 | locus YMR125W, strain sto1, active compounds read low 0.982 | locus YMR129W, active compounds read low 0.986 | locus YMR205C, strain PFK2, active compounds read low 1.01 | locus YMR223W, strain ubp8, active compounds read low 1 | locus YMR231W, strain pep5, active compounds read low 0.951 | locus YMR307W, strain GAS1, active compounds read low 1.15 | locus YNL067W, strain RPL9B, active compounds read low 1.03 | locus YNL071W, strain lat1, active compounds read low 0.989 | locus YNL153C, strain GIM3, active compounds read low 1.04 | locus YNL183C, strain NPR1, active compounds read low 0.977 | locus YNL209W, strain ssb2, active compounds read low 0.992 | locus YNL233W, strain BNI4, active compounds read low 1.02 | locus YNL248C, strain rpa49, active compounds read low 0.976 | locus YNL250W, strain rad50, active compounds read low 0.985 | locus YNL271C, strain bni1, active compounds read low 1.01 | locus YNL298W, strain CLA4, active compounds read low 0.968 | locus YNL307C, strain MCK1, active compounds read low 0.982 | locus YNL322C, strain KRE1 (second series), active compounds read low 1 | locus YNL322C, strain KRE1, active compounds read low 1.01 | locus YNR049C, strain mso1, active compounds read low 0.971 | locus YNR052C, strain pop2, active compounds read low 0.983 | locus YOL012C, strain htz1 1.2 | locus YOL147C, strain pex11, active compounds read low 0.989 | locus YOR001W, strain rrp6, active compounds read low 0.956 | locus YOR061W, strain CKA2, active compounds read low 1 | locus YOR069W, strain VPS5, active compounds read low 0.991 | locus YOR070C, strain gyp1, active compounds read low 0.973 | locus YOR080W, strain dia2, active compounds read low 0.972 | locus YOR083W, strain WHI5, active compounds read low 1 | locus YOR106W, strain vam3, active compounds read low 1.03 | locus YOR136W, strain idh2, active compounds read low 0.984 | locus YOR144C, strain elg1, active compounds read low 0.999 | locus YOR184W, strain ser1, active compounds read low 1.02 | locus YOR231W, strain MKK1, active compounds read low 1 | locus YOR265W, strain rbl2, active compounds read low 0.996 | locus YOR270C, strain vph1, active compounds read low 0.971 | locus YOR290C, strain snf2, active compounds read low 0.967 | locus YOR316C, strain cot1, active compounds read low 0.975 | locus YPL051W, strain arl3, active compounds read low 0.965 | locus YPL078C, strain atp4, active compounds read low 0.995 | locus YPL106C, strain sse1, active compounds read low 0.987 | locus YPL240C, strain hsp82, active compounds read low 0.981 | locus YPL241C, strain CIN2, active compounds read low 1.01 | locus YPL256C, strain CLN2, active compounds read low 0.996 | locus YPR119W, strain clb2, active compounds read low 0.997 | locus YPR141C, strain kar3, active compounds read low 0.984 | locus YPR163C, strain tif3, active compounds read low 0.983 | locus YPR167C, strain met16, active compounds read low 1.01 | strain wtn01, active compounds read low 0.98
